Results on 62 compounds are retold here after PubChem BioAssay (EPA / NIEHS).

“And” between values parts separate entries of the source, which are not always exact repeats. Identical values can stand only once. Results filed as inconclusive are left out. The source holds several records for some structures; these can differ, active in one and inactive in another. The source made the active and inactive calls. How the source made its calls: active means hit-call score of the fitted dose curve at least 0.9, where 1 is the maximum; inconclusive means response in the unintended direction; inactive means score below 0.9. Peptide text beside a SMILES is read from it.

Experiment [1] in a line: ATG_XTT_Cytotoxicity: Cytotoxicity Assessment in the Attagene TRANS-FACTORIAL HepG2 Assay (AID 2283584). The gist of the method:
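HepG2 cells transiently transfected with GAL4-UAS multiple reporter units, dosed 24 h; cytotoxicity read by XTT as loss of signal versus DMSO baseline.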

The target of experiment [2] is Cellular tumor antigen p53 (Homo sapiens) (UniProt P04637). Put plainly: TOX21_p53_BLA_p2_ratio: Tox21 HCT-116 p53 Agonism Beta-lactamase Assay, Ratio, Phase 2 (AID 2283592). Put shortly:
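First, HCT116 reporter cells settle for 5 h at 37C. Next, DMSO compound solutions are pinned in (217-fold dilution) and left 16 h. Finally, CCF4-AM substrate is loaded 2 h at room temperature and the 460/530 nm ratio read.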

A short description of experiment [3]: TOX21_p53_BLA_p3_viability: Viability Assessment in the Tox21 HCT-116 p53 Agonism Beta-lactamase Assay, Phase 3 (AID 2283593).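 Further: cells exposed to compound for 16 h before reading.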 The gist of the method:
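HCT-116 cells (4000/well) rested 5 h at 37C, then got DMSO compounds by pin tool (217-fold dilution) for 16 h at 37C, 5% CO2. After the bla read, CellTiter-Glo was added and luminescence read at 30 min, room temperature.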

Experiment [4] in a line: TOX21_p53_BLA_p2_viability: Viability Assessment in the Tox21 HCT-116 p53 Agonism Beta-lactamase Assay, Phase 2 (AID 2283591).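 Further: compound exposure lasted 16 h at 37 °C; actives lower the ATP signal meaning cytotoxicity.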 Put shortly:
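HCT-116 p53-bla cells (4000/well) rested 5 h at 37C, then received compounds in DMSO (217-fold dilution) for 16 h at 37C, 5% CO2. After the CCF4 read, CellTiter-Glo was added; ATP luminescence was read after 30 min at room temperature.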

Chain of Cellular tumor antigen p53 (Homo sapiens) (P04637 whole entry, looked up): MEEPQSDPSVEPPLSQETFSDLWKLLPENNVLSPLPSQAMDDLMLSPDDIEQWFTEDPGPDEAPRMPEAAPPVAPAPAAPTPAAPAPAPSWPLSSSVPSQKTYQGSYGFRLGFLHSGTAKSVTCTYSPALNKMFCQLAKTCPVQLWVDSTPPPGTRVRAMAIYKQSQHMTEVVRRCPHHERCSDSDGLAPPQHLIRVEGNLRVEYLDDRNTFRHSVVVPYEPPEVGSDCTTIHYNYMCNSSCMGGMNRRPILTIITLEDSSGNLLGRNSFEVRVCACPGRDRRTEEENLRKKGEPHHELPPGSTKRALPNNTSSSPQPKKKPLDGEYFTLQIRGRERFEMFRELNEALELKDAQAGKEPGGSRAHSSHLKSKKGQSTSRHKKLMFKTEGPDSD

Regarding `C=C(C)C1CC=C(C)C(OC(C)=O)C1` (stereo not given), the compound was called inactive in experiment [1] and in experiment [2].
Turning to `CC(=O)OCC=C(C)C`, the call in experiment [1] and in experiment [2] was inactive.
Turning to `CCC[Si](OC)(OC)OC`, the outcome in experiment [1] and in experiment [3] was inactive.
As to `Cc1c(C(=O)c2c[nH]n(C)c2=O)ccc(S(C)(=O)=O)c1C1=NOCC1`, the call in experiment [1] and in experiment [2] was inactive.
With `CCCCC1CCC(=O)O1` (stereo not given), the outcome in experiment [1] and in experiment [2] was inactive.
Take `Cc1ccccc1CCO`: the call in experiment [4] was inactive.
On to `C=C[C@@]1(C)CC(=O)[C@]2(O)[C@@]3(C)[C@@H](O)CCC(C)(C)[C@@H]3[C@H](O)[C@H](OC(C)=O)[C@@]2(C)O1`, for which the compound was classed as inactive in experiment [4] and in experiment [2].
In the case of `CC(=O)C(C)C`, the compound was called inactive in experiment [4].
Consider `Cc1cccc(C(C)(C)C)c1O`, for which the compound was called inactive in experiment [4] and in experiment [2].
In the case of `CC(C)c1cc(C(C)C)cc(C(C)C)c1`, the compound was classed as inactive in experiment [4].
In the case of `CCCCCOC(=O)CCCCC`, the result in experiment [1], in experiment [2] and in experiment [3] was inactive.
Turning to `CCOC(=O)C1=NOC(c2ccccc2)(c2ccccc2)C1`, the compound was called inactive in experiment [1] and in experiment [2].
As for `O=C(OCCc1ccccc1)c1ccccc1`, the compound was called inactive in experiment [1] and in experiment [2].
Regarding `CCCCCCCOC(=O)c1ccc(O)cc1`, the AC50 in experiment [4] is 44.8 µM (active); in experiment [2], 58.9 µM (active) and 86.4 µM (active); in experiment [3] it was 44.2 µM (active). Also, the call in experiment [4] and in experiment [3] was inactive.
Take `O=C(O)CC(C(=O)O)S(=O)(=O)O` (stereo not given): the outcome in experiment [1], in experiment [2] and in experiment [3] was inactive.
With `CC=C(C)C=CC=C(C)C`, the compound was called inactive in experiment [1] and in experiment [3].
In the case of `CCCCCC[C@@H](O)C/C=C\CCCCCCCC(=O)OCC(O)CO` (stereo not given in full), the compound was called inactive in experiment [1], in experiment [2] and in experiment [3].
Regarding `CC(=O)c1ccccc1O`, the call in experiment [1], in experiment [2] and in experiment [3] was inactive.
Turning to `NNS(=O)(=O)c1ccc(Oc2ccc(S(=O)(=O)NN)cc2)cc1`, the result in experiment [1] and in experiment [3] was inactive.
In the case of `Nc1ccnc(=O)[nH]1`, the compound was called inactive in experiment [4] and in experiment [2].
For the compound `CC(C)=CCCC(C)=CC#N`, the result in experiment [4] and in experiment [2] was inactive.
As for `CCc1occc(=O)c1O`, the compound was classed as inactive in experiment [4].
Take `Nc1ncnc2nc[nH]c12`: the outcome in experiment [1], in experiment [2] and in experiment [3] was inactive.
Consider `CCC(C)(O)CCCC(C)C` (stereo not given), for which the result in experiment [1], in experiment [2] and in experiment [3] was inactive.
Take `CCC1COC(=O)O1` (stereo not given): the compound was classed as inactive in experiment [1], in experiment [2] and in experiment [3].
`COC(=O)c1ccccc1C`: in experiment [3], the outcome was inactive.
Consider `COC(=O)CC(C)CCC=C(C)C` (stereo not given), for which the outcome in experiment [2] and in experiment [3] was inactive.
In the case of `CC(C)COC(=O)CC(C(=O)OCC(C)C)S(=O)(=O)O` (stereo not given), the call in experiment [4], in experiment [2] and in experiment [3] was inactive.
Take `C=C(C)OC(C)=O`: the result in experiment [4], in experiment [2] and in experiment [3] was inactive.
On to `C=CC(=O)OCCCCCCCC(C)C`, for which the outcome in experiment [2] and in experiment [3] was inactive.
`CCC(C)C(=O)OCCc1ccccc1` (stereo not given): in experiment [2], the result was inactive.
With `C=CCNCC=C`, the result in experiment [4], in experiment [2] and in experiment [3] was inactive.
In the case of `CCOC(=O)c1ccccc1C`, the outcome in experiment [4], in experiment [2] and in experiment [3] was inactive.
Take `CC1=CC(C)C(C=O)CC1` (stereo not given): the result in experiment [2] was inactive.
For `O=C(O)CCCC(=O)O`, the outcome in experiment [2] and in experiment [3] was inactive.
Regarding `CCc1cccc(C)c1N`, the call in experiment [4], in experiment [2] and in experiment [3] was inactive.
Regarding `C=CC(=O)OCCCCCCCCCC`, the result in experiment [2] and in experiment [3] was inactive.
For the compound `CCCCNC(=S)NCCCC`, the compound was classed as inactive in experiment [4], in experiment [2] and in experiment [3].
Turning to `O=S(=O)(O)c1ccc(N=Nc2c(O)ccc3ccccc23)cc1`, the outcome in experiment [4], in experiment [2] and in experiment [3] was inactive.
As to `CCCCCCOC(=O)CCCCC(=O)OCCCCCC`, the call in experiment [4], in experiment [2] and in experiment [3] was inactive.
`CCCCCCCCCCCC(C)=O`: in experiment [3], the compound was classed as inactive.
As to `COC(=O)[C@H](Cc1ccccc1)NC(=O)[C@@H](N)CC(=O)O` (H-Asp-Phe-OMe), the result in experiment [4], in experiment [2] and in experiment [3] was inactive.
Regarding `CCCCCCCC(=O)OCC(COC(=O)CCCCCCC)OC(=O)CCCCCCC`, the call in experiment [4], in experiment [2] and in experiment [3] was inactive.
Regarding `C=C[Si](OCCOC)(OCCOC)OCCOC`, the outcome in experiment [4] and in experiment [3] was inactive.
For the compound `O=C(C=Cc1ccccc1)OCCc1ccccc1`, the result in experiment [2] was inactive.
As to `CC1=CCC2CC1C2(C)C` (stereo not given), the compound was called inactive in experiment [4] and in experiment [3].
Turning to `Clc1cc(Cl)c(Cl)c(Cl)c1Cl`, in experiment [2], the outcome was inactive.
Take `CCCCCCCCCCCCc1ccc(O)cc1`: the AC50 in experiment [2] was 65.5 µM (active).
Consider `Nc1ccc(C(=O)OCCCOC(=O)c2ccc(N)cc2)cc1`, for which the result in experiment [4] and in experiment [3] was inactive.
In the case of `CC(=O)c1ccc(S(=O)(=O)NC(=O)NC2CCCCC2)cc1`, the compound was classed as inactive in experiment [4], in experiment [2] and in experiment [3].
For `CC1CC(=O)CC(C)(C)C1` (stereo not given), the outcome in experiment [2] was inactive.
In the case of `O=c1c(O)c(-c2ccc(O)cc2O)oc2cc(O)cc(O)c12`, the outcome in experiment [4] and in experiment [3] was inactive.
For `CN(C)Cc1cc(CN(C)C)c(O)c(CN(C)C)c1`, the outcome in experiment [2] was inactive.
Take `C=C(C)C(=O)OCCOC(=O)C(=C)C`: the outcome in experiment [4], in experiment [2] and in experiment [3] was inactive.
Take `C[Si]1(C)O[Si](C)(C)O[Si](C)(C)O[Si](C)(C)O[Si](C)(C)O1`: the outcome in experiment [2] was inactive.
For `CC(C)=CCl`, the compound was called inactive in experiment [4] and in experiment [3].
Turning to `O=C(Nc1ccccc1)c1cc(Cl)ccc1O`, the AC50 in experiment [4] was 12.9 µM (active); in experiment [2], 3.55 µM (active). The call in experiment [3] was inactive.
`CCCC1CCCC(=O)O1` (stereo not given): the result in experiment [4] and in experiment [3] was inactive.
`OCCCc1ccccc1`: the compound was called inactive in experiment [4], in experiment [2] and in experiment [3].
Consider `O=C(OCc1ccccc1)c1ccc(O)cc1`, for which the compound was classed as inactive in experiment [4], in experiment [2] and in experiment [3].
Take `CCCc1ccc(O)c(OC)c1`: in experiment [2], the outcome was inactive.
As to `CC12CCC(CC1)C(C)(C)O2`, the outcome in experiment [4], in experiment [2] and in experiment [3] was inactive.
